The supplement of paper PMC10849652
About 7,900 targets were measured; listed, in parts, are those with a hit and a random draw of the rest. About 0.6% of all pairs of compound and target were hits.

Experiments:
Assay in all cases: log2 fold change, soluble protein after heating vs DMSO (PISA); higher = thermal stabilisation; K562 cells, 10 uM, 30 min; active = over 0.2 and 3.5 SD of the protein, either way, in both replicates (recomputed)
[1] = compound: C1=CC=C(C=C1)[C@H](COC2=CC3=C(C=C2)NC(=O)N3)NC(=O)C4=CC=CN(C4=O)CC5=CC(=C(C=C5)F)F
Procedure, shortened: (§1)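 K562 cells at 2×10^6 cells/mL were exposed to 10 μM compound for 30 min, then aliquots were heated for 3 min across 48°C-58°C, pooled, and extracted in PBS containing 0.5% NP-40 at 4°C. The supernatant after 21,000xg for 90 min was taken as soluble protein and measured by TMTpro 16plex LC-MS/MS with channel sums equalised. Thermal stability is reported relative to control samples, with values from duplicates. Fold changes are given on a log2 scale.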

[2] = compound: CC1=C(SC2=C1C(=N[C@H](C3=NN=C(N32)C)CC(=O)N)C4=CC=C(C=C4)Cl)C
Procedure, shortened: as §1

[3] = compound: CC1=C2C(=CC=C1)N=C(N(C2=O)C3=CC=CC=C3C)CN4C=NC5=C(N=CN=C54)N
Procedure, shortened: as §1

[4] = compound: Cc1sc2c(c1C)C(c1ccc(Cl)cc1)=N[C@@H](CC(=O)OC(C)(C)C)c1nnc(C)n1-2
Procedure, shortened: as §1

[5] = compound: c1ccc([C@@H]2C[C@H]2NC2CCNCC2)cc1
Procedure, shortened: as §1

Measured: log2 fold change

HSD17B12 (UniProt Q53GQ0)
Chain of UniProt Q53GQ0 (Q53GQ0 whole entry, looked up): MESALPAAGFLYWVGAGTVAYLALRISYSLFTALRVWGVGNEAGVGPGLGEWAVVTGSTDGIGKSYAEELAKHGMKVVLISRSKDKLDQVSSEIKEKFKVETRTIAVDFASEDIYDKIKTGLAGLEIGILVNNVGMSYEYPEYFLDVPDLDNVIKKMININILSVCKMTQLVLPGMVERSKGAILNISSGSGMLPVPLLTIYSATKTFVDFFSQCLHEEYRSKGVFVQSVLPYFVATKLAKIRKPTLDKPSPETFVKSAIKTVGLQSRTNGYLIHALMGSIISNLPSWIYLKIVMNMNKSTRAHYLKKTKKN
inactive: [1] 0.013 | [2] 0.061 | [3] 0.066 | [4] 0.042 | [5] -0.008

HTATIP2 isoform 3 (UniProt Q9BUP3)
inactive: [1] 0.063 | [2] 0.031 | [3] 0.059 | [4] 0.028 | [5] -0.03

GATD1 (UniProt Q8NB37)
inactive: [1] -0.038 | [2] 0.043 | [3] 0.019 | [4] 0.019 | [5] 0.007

GSTO1 (UniProt P78417)
inactive: [1] -0.024 | [2] 0.028 | [3] -0.002 | [4] -0.013 | [5] 0.007

GLRX3 (UniProt O76003)
inactive: [1] 0.04 | [2] 0.072 | [3] 0.072 | [4] -0.033 | [5] -0.018

FDXR isoform 7 (UniProt P22570)
inactive: [1] -0.069 | [2] 0.106 | [3] 0.038 | [4] -0.037 | [5] -0.01

HRAS (UniProt P01112)
inactive: [1] 0.015 | [2] 0.116 | [3] -0.03 | [4] 0.016 | [5] 0.138

FAM91A1 (UniProt Q658Y4)
inactive: [1] 0 | [2] 0.04 | [3] 0.028 | [4] 0.013 | [5] -0.043

GSTT1 (UniProt P30711)
inactive: [1] 0.032 | [2] 0.121 | [3] 0.165 | [4] -0.146 | [5] 0.026

HAUS4 (UniProt Q9H6D7)
inactive: [1] 0.094 | [2] -0.066 | [3] 0.077 | [4] -0.021 | [5] -0.002

FDPS (UniProt P14324)
inactive: [1] -0.328 | [2] 0.063 | [3] 0.143 | [4] 0.001 | [5] -0.121

GNB2 (UniProt P62879)
inactive: [1] 0.025 | [2] 0.045 | [3] 0.029 | [4] -0.09 | [5] -0.015

GNL3 (UniProt Q9BVP2)
inactive: [1] 0.101 | [2] 0.112 | [3] 0.164 | [4] -0.131 | [5] -0.053

HP1BP3 (UniProt Q5SSJ5)
inactive: [1] 0.015 | [2] -0.04 | [3] 0.087 | [4] 0.142 | [5] 0.011

GNL1 (UniProt P36915)
inactive: [1] -0.042 | [2] -0.007 | [3] 0.099 | [4] -0.037 | [5] -0.038

HMOX2 (UniProt P30519)
inactive: [1] 0.024 | [2] 0.035 | [3] 0.169 | [4] 0.047 | [5] -0.036

GOLGB1 isoform 2 (UniProt Q14789)
inactive: [1] 0.045 | [2] -0.024 | [3] 0.018 | [4] 0.013 | [5] 0.045

H1FX (UniProt Q92522)
inactive: [1] 0.088 | [2] -0.146 | [3] -0.21 | [4] 0.135 | [5] -0.005

HAX1 (UniProt O00165)
inactive: [1] -0.112 | [2] -0.008 | [3] 0.063 | [4] 0.008 | [5] -0.002

GPD1 (UniProt P21695)
inactive: [1] 0.095 | [2] 0.028 | [3] 0.123 | [4] -0.019 | [5] -0.238

HNRNPH1 (UniProt P31943)
inactive: [1] -0.032 | [2] -0.007 | [3] 0.045 | [4] -0.015 | [5] -0.017

GALNT1 (UniProt Q10472)
inactive: [1] -0.034 | [2] 0.069 | [3] -0.002 | [4] -0.01 | [5] -0.007

GALNT11 (UniProt Q8NCW6)
inactive: [1] -0.027 | [2] 0.096 | [3] 0.093 | [4] -0.097 | [5] -0.027

GLYR1 (UniProt Q49A26)
Chain of UniProt Q49A26 (Q49A26 whole entry, looked up): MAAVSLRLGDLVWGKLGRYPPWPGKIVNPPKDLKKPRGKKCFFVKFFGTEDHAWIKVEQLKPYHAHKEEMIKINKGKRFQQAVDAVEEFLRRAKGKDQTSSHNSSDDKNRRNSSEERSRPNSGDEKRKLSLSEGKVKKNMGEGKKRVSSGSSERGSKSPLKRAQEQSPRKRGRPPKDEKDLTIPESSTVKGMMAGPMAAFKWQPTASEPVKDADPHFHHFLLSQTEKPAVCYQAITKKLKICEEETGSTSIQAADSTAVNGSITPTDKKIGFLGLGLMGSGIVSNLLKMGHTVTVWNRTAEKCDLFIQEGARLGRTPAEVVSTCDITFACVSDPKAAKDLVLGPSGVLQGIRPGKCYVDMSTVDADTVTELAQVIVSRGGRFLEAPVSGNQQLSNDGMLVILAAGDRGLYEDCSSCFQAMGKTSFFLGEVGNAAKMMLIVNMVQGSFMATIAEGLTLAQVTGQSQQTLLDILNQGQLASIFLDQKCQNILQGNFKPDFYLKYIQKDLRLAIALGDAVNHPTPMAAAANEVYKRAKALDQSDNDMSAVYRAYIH
inactive: [1] 0.147 | [2] 0.054 | [3] -0.016 | [4] 0.058 | [5] 0.067

GALC (UniProt P54803)
inactive: [1] 0.046 | [2] 0.055 | [3] 0.055 | [4] -0.043 | [5] 0.006

HNRNPK isoform 2 (UniProt P61978)
inactive: [1] -0.027 | [2] 0.012 | [3] 0.047 | [4] -0.023 | [5] 0.013

GTF3C5 isoform 3 (UniProt Q9Y5Q8)
inactive: [1] -0.097 | [2] -0.082 | [3] 0.103 | [4] 0.049 | [5] -0.159

FOXO3 (UniProt O43524)
inactive: [2] 0.065 | [3] 0.012 | [4] 0.125 | [5] -0.039

HIST2H2BF isoform 2 (UniProt Q5QNW6)
inactive: [1] 0.148 | [2] -0.273 | [3] -0.29 | [4] -0.082 | [5] 0.125

GBF1 (UniProt Q92538)
Chain of UniProt Q92538 (Q92538 whole entry, looked up): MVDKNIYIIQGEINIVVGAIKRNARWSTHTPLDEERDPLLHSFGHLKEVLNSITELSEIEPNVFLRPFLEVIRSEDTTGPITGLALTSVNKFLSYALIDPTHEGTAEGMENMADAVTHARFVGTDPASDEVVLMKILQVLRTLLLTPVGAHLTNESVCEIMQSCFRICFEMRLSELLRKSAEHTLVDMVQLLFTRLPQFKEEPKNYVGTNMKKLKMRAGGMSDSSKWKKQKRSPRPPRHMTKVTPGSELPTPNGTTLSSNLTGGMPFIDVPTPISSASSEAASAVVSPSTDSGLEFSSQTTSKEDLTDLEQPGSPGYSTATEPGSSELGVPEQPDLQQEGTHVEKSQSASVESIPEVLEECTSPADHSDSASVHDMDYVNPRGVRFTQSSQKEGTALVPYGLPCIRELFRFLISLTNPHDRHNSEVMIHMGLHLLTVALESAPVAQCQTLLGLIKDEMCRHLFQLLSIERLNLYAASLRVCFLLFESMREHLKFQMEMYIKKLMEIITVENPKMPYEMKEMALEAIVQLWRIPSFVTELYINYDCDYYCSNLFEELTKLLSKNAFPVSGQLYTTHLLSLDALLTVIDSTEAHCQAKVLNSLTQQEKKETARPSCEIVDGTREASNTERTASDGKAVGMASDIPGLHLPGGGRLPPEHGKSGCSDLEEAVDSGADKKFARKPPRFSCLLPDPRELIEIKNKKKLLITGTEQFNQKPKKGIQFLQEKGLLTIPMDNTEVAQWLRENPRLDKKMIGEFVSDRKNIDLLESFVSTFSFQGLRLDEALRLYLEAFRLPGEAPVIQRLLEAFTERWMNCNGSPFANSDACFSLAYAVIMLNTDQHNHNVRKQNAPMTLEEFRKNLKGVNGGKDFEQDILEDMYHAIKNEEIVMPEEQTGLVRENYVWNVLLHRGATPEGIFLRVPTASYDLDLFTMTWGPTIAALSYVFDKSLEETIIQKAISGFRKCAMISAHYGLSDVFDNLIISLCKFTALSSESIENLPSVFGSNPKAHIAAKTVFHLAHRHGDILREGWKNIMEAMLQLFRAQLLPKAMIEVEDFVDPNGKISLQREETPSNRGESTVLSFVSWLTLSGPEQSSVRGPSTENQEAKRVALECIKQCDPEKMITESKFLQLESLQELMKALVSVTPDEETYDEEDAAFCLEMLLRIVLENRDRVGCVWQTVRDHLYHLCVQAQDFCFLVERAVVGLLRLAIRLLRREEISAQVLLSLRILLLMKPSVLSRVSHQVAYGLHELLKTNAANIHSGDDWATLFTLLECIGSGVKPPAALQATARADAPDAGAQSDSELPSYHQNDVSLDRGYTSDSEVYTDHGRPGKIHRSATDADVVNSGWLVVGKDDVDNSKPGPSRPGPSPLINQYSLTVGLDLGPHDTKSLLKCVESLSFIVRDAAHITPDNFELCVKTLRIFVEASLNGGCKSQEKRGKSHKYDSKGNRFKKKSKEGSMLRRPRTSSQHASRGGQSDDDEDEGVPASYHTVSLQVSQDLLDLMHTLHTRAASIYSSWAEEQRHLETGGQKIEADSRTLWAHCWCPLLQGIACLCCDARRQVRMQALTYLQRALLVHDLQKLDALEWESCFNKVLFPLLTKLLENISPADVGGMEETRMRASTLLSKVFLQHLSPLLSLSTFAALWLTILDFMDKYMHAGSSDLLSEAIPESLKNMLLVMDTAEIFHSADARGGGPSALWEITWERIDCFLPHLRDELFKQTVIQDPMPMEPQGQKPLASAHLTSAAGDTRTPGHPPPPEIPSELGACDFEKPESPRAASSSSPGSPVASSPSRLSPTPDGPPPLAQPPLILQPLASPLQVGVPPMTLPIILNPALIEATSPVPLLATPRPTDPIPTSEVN
inactive: [1] -0.078 | [2] 0.036 | [3] 0.072 | [4] -0.005 | [5] 0.003

FYB1 isoform 3 (UniProt O15117)
Chain of UniProt O15117 (O15117 whole entry, looked up): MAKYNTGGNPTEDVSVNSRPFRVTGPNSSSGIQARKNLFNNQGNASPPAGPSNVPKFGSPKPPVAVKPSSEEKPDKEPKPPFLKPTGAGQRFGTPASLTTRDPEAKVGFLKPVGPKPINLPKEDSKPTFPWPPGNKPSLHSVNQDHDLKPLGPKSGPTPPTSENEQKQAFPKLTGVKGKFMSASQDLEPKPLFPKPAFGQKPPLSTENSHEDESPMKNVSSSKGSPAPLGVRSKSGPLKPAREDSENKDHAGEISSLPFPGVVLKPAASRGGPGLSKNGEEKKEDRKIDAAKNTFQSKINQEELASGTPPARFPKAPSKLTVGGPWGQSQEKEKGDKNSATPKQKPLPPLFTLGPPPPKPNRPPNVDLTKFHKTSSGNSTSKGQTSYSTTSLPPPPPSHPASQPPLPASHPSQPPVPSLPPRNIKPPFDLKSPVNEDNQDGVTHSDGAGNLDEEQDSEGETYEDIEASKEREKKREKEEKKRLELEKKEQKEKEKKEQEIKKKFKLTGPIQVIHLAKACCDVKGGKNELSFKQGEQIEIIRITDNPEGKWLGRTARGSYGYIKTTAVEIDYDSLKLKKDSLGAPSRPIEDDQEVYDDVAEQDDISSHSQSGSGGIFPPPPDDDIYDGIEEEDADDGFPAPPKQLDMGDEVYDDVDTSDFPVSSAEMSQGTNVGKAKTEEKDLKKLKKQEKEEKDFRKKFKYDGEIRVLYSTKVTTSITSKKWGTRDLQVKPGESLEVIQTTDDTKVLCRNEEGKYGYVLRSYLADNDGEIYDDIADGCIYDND
inactive: [1] -0.09 | [3] 0.005 | [4] -0.017

IGF2 isoform 3 (UniProt P01344)
inactive: [3] 0.077

GOLGA6B (UniProt A6NDN3)
inactive: [1] 0.043 | [3] 0.19

HMG20A (UniProt Q9NP66)
Chain of UniProt Q9NP66 (Q9NP66 whole entry, looked up): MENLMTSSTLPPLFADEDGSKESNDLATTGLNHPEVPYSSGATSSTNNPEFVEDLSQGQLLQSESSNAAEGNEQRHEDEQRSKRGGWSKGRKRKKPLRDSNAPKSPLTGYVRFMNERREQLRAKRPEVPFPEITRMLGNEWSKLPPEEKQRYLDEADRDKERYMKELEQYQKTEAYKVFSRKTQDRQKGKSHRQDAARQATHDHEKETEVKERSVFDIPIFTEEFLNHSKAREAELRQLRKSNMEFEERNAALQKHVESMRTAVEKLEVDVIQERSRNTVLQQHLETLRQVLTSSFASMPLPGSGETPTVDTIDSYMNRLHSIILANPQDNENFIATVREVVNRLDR
active: [5] 0.536
inactive: [1] 0.07 | [2] -0.085 | [3] 0.048 | [4] 0.048

FMR1 (UniProt Q06787)
inactive: [2] -0.237 | [5] -0.038

GPKOW (UniProt Q92917)
inactive: [1] -0.133 | [2] 0.078 | [3] 0.076 | [4] 0 | [5] -0.015

IDH3A isoform 2 (UniProt P50213)
inactive: [1] 0.118 | [2] 0.251 | [4] -0.069 | [5] -0.059

HRC (UniProt P23327)
inactive: [1] 0.026 | [2] -0.042 | [3] 0.055 | [4] 0.014 | [5] 0.033

HNRNPUL2 (UniProt Q1KMD3)
inactive: [1] 0.054 | [2] -0.05 | [3] -0.041 | [4] 0.105 | [5] 0.04

FCF1 (UniProt Q9Y324)
inactive: [3] -0.362 | [4] 0.248

FBXO7 (UniProt Q9Y3I1)
inactive: [1] -0.002 | [2] 0.033 | [3] 0.045 | [4] -0.033 | [5] 0.024

HNRNPUL1 (UniProt Q9BUJ2)
inactive: [1] -0.021 | [2] -0.028 | [3] 0.024 | [4] 0.07 | [5] 0.058

GPS2 (UniProt Q13227)
inactive: [1] 0.015 | [3] 0 | [4] 0.039

IFRD1 (UniProt O00458)
inactive: [1] -0.011 | [2] -0.069 | [3] 0.049 | [4] 0.02 | [5] 0.004

GSK3B isoform 2 (UniProt P49841)
inactive: [1] 0 | [2] 0.083 | [3] 0.026 | [4] -0.016 | [5] -0.008

HS1BP3 (UniProt Q53T59)
Chain of UniProt Q53T59 (Q53T59 whole entry, looked up): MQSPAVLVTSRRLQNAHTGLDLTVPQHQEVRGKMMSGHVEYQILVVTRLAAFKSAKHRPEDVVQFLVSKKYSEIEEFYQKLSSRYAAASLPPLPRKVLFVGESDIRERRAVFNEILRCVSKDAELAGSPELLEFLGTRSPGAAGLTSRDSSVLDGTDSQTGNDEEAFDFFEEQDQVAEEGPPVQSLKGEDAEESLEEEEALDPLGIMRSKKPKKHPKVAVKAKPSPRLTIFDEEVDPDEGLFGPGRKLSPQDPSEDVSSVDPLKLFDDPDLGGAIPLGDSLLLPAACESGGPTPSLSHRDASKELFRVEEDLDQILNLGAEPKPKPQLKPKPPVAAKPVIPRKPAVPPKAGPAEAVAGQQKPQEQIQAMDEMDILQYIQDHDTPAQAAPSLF
inactive: [1] -0.046 | [2] 0.087 | [3] -0.001 | [5] -0.203

GAK (UniProt O14976)
inactive: [2] 0.095 | [3] -0.032 | [4] 0.078 | [5] -0.209

HNRNPUL1 (UniProt M0R247)
inactive: [2] 0.079 | [4] 0.204 | [5] 0.122

GUSB (UniProt P08236)
inactive: [1] 0.019 | [2] -0.057 | [3] -0.048 | [4] 0.039 | [5] 0.053

GEMIN2 (UniProt O14893)
inactive: [1] 0.044 | [2] 0.013 | [3] -0.049 | [5] 0.025

GSE1 (UniProt Q14687)
active: [5] 1.45
inactive: [1] -0.151 | [2] 0.029 | [3] 0.008

GAB2 (UniProt Q9UQC2)
Chain of UniProt Q9UQC2 (Q9UQC2 whole entry, looked up): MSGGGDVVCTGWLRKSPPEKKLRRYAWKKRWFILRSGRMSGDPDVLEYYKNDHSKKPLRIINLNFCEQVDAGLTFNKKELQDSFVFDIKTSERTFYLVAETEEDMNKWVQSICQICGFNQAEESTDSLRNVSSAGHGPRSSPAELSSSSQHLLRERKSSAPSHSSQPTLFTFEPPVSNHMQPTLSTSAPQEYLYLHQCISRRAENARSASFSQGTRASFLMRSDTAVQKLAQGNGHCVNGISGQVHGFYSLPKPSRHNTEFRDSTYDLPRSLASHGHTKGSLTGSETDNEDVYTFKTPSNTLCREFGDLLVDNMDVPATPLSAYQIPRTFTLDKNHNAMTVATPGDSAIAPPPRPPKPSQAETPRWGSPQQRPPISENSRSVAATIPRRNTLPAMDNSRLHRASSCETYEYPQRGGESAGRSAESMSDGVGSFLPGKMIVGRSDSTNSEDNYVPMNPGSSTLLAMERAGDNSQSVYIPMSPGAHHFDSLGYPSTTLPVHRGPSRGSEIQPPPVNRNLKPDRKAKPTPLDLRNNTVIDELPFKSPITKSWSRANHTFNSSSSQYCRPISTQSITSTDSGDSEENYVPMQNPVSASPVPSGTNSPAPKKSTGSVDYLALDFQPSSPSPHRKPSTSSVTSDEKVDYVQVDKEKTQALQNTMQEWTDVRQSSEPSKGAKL
inactive: [2] 0.153 | [3] -0.059 | [4] 0.396 | [5] -0.034

H2AZ1 (UniProt P0C0S5)
Chain of UniProt P0C0S5 (P0C0S5 whole entry, looked up): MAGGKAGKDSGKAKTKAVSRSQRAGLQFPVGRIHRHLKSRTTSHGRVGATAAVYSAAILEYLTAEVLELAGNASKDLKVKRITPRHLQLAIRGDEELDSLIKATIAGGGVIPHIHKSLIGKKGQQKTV
inactive: [1] 0.12 | [2] -0.153 | [3] -0.247 | [4] -0.021 | [5] 0.123

HDAC6 (UniProt Q9UBN7)
inactive: [1] 0.159 | [2] 0.008 | [3] -0.001 | [4] -0.002 | [5] 0.009

FHOD1 (UniProt Q9Y613)
inactive: [1] -0.033 | [2] -0.065 | [3] 0.086 | [5] -0.034

HAT1 (UniProt O14929)
inactive: [1] 0.009 | [2] -0.005 | [3] 0.007 | [4] -0.101 | [5] -0.05

GREB1 (UniProt Q4ZG55)
inactive: [2] 0.095 | [3] 0.175 | [4] 0.037 | [5] -0.1
